Laboratory results published in PubChem BioAssay (NCATS).
Inconclusive results are not listed. Activity calls are given as the source filed them. Unless noted, calls come from the whole dose curve; as a rule, active = well fitted curve in the direction sought with a large enough effect; inconclusive = small, poorly fitted or top-dose-only effect, or another doubt; inactive = no such curve, though single readings can be large; an effect the other way counts as inactive or inconclusive.

Tests used:
[1] = Primary qHTS for small molecule stabilizers of the endoplasmic reticulum resident proteome: Secreted ER Calcium Modulated Protein (SERCaMP) assay (AID 1508630)
Outline: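 GLuc-SERCaMP-expressing SH-SY5Y cells, pretreated 16 h with compound, are challenged with thapsigargin to empty ER calcium stores; after 4 h, coelenterazine is added directly to the medium and luminescence is imaged.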

[2] = test system: Zika virus NS2B-NS3 protease (linked construct); test: Primary screen NINDS Rhodamine qHTS for Zika virus inhibitors (AID 1347160)
Outline: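 Percent inhibition, normalized to uninhibited and enzyme-free controls, is fitted to a 4-parameter Hill equation. Fluorescence change comes from a 15-min cleavage of 1.5 microM bis-peptide Rhodamine110 substrate by 25 nM linked NS2B-NS3 at room temperature.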

[3] = HPAF-II Cancer Cell Toxicity qHTS against the NCATS CANVASS Library (AID 1347346)
Outline: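 HPAF-II cells were seeded at 1000 cells/well, allowed to settle for 4 h at 37 degrees C, then exposed to compounds in an 11-point series for 72 h. Viability was read by CellTiter-Glo luminescence.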

[4] = OV-SAHO Cancer Cell Toxicity qHTS against the NCATS CANVASS Library (AID 1347348)
Outline: (§1)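 ATP content after 72 h treatment, detected by CellTiter-Glo luminescence (15min room-temperature development), reflects cell viability. Wells contained 1000 cells and received compounds at 11 concentrations.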

[5] = Panc-1005 Cancer Cell Toxicity qHTS against the NCATS CANVASS Library (AID 1347349)
Outline: as §1

[6] = U-118MG Cancer Cell Toxicity qHTS against the NCATS CANVASS Library (AID 1347351)
Outline: as §1

[7] = A2780 Cisplatin Sensitive Ovarian Cancer Cell Toxicity qHTS against the NCATS CANVASS Library (AID 1347353)
Outline: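 A2780 cisplatin-sensitive cells (750 per well) were seeded, left 4 h at 37 °C, then pin-dosed in an 11-point series. After 72 h at 37 °C/5% CO2, viability was measured as ATPLite luminescence.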

[8] = UWB1.289-WTBRCA1 Cancer Cell Toxicity qHTS against the NCATS CANVASS Library (AID 1347354)
Outline: (§2)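 Cells were seeded at 1000 per well and allowed to settle 4 hours at 37 degrees C before pin transfer of compounds as an 11-point series. Viability was read by CellTiter-Glo luminescence after 72 hours' exposure.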

[9] = HPAF-II 24hr Apoptosis Induction qHTS against the NCATS CANVASS Library (AID 1347356)
Outline: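 HPAF-II cells (500/well) in DMEM + 10% FBS were treated with an 11-point compound series for 24 hours at 37 degrees C. Caspase-3/7 activity was then read by Caspase-Glo DEVD luminescence after 15 min.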

[10] = HEK293 18hr Apoptosis Induction qHTS against the NCATS CANVASS Library (AID 1347357)
Outline: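 HEK293 cells (500/well, DMEM + 10% FBS) treated with an 11-point series for 18 h at 37 degrees C. Caspase-3/7 activity read by Caspase-Glo luminescence after 15 min at room temperature.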

[11] = HEK293 24hr Apoptosis Induction qHTS against the NCATS CANVASS Library (AID 1347359)
Outline: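 Caspase-3/7 activation measured as luminescence from the DEVD-based Caspase-Glo reagent, 15 min at room temperature, following 24-hour compound treatment of HEK293 cells.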

[12] = HPAF-II 18hr Apoptosis Induction qHTS against the NCATS CANVASS Library (AID 1347360)
Outline: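 HPAF-II cells at 500/well were exposed for 18 h at 37 C to an 11-point compound series. Caspase-3/7 activity was read by Caspase-Glo luminescence after 15 min at RT.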

[13] = HEK293 12hr Apoptosis Induction qHTS against the NCATS CANVASS Library (AID 1347361)
Outline: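 HEK293 cells (500/well) were exposed to an 11-point qHTS concentration series for 12 hours at 37 degrees C. Caspase-3/7 activity was then read by DEVD-substrate luciferase luminescence after 15 min at room temperature.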

[14] = target: Luciferin 4-monooxygenase (Photinus pyralis) (UniProt P08659); test: Firefly luciferase counterscreen qHTS: Assay Interference Panel against the NCATS CANVASS Library (AID 1347363)
Outline: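 Luminescence inhibition readout: compounds (11-point qHTS) sat 15 min at room temperature with substrate mix (0.013 mM luciferin and ATP), then firefly luciferase was added and signal read 5 min later.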

[15] = KB-8-5-11 Cancer Cell Toxicity qHTS against the NCATS CANVASS Library (AID 1347364)
Outline: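 KB-8-5-11 cells (500/well) in DMEM + 10% FBS were exposed to compounds in an 11-point qHTS series for 72 hr at 37C, 5% CO2. Viability was read by CellTiter-Glo luminescence.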

[16] = KB-3-1 Cancer Cell Toxicity qHTS against the NCATS CANVASS Library (AID 1347366)
Outline: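 KB-3-1 cells (500/well) in DMEM with 10% FBS were exposed to compounds for 72 h at 37C. Viability was read by CellTiter-Glo luminescence.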

[17] = qHTS for ATAD5 Agonist screened against the NCATS CANVASS Library (AID 1347367)
Outline: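 Luciferase reporter under ATAD5 control, stably integrated in HEK293T cells (2000/well). Compounds (11 points) incubated 16 h at 37C; viability read first by CellTiter-Fluor, then luminescence reporting ATAD5 activation. MMS positive control.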

[18] = MCF7 Cancer Cell Toxicity qHTS against the NCATS CANVASS Library (AID 1347369)
Outline: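 MCF7 cells (500/well) were exposed 72 h at 37 °C to compounds in an 11-point series. Viability was read as ATP content by CellTiterGlo luminescence.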

[19] = J3T Cancer Cell Toxicity qHTS against the NCATS CANVASS Library (AID 1347371)
Outline: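 J3T dog glioma cells (500 cells/well) were exposed to compounds in an 11-point series for 72 hr at 37C, 5% CO2. Cytotoxicity was read as ATP content by CellTiterGlo luminescence.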

[20] = target: Nuclear receptor subfamily 1 group I member 3 (Homo sapiens) (UniProt Q14994); test: qHTS for Constitutive Androstane Receptor (CAR) Antagonist screened against the NCATS CANVASS Library (AID 1347372)
Outline: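 HepG2-CYP2B6-hCAR double-stable cells plated, 4hr attach; cpd pin-transferred; CITCO 50 nM final; 24hr 37C/5% CO2; CellTiter-Fluor 1hr (fluorescence), then ONE-Glo luminescence.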

[21] = target: Nuclear receptor subfamily 1 group I member 3 (Homo sapiens) (UniProt Q14994); test: qHTS for Constitutive Androstane Receptor (CAR) Agonist screened against the NCATS CANVASS Library (AID 1347373)
Outline: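 HepG2 cells stably expressing hCAR and a CYP2B6-2.2kb luciferase reporter were treated for 24hr at 37C with compounds (11-point qHTS) in the presence of 1.5uM PK11195. Reporter activation was read by ONE-Glo luminescence.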

[22] = qHTS for Hypoxia signaling pathway (HIF-1) antagonists against the NCATS CANVASS Library (AID 1347374)
Outline: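 HRE-bla ME-180 cells (2,000/well, 0.5% dialyzed FBS) were pre-incubated 5 h, then given an 11-point compound series plus CoCl2 (60 uM solution as added) for 17 h at 37C. CCF4 β-lactamase read (ex 405, em 460/530 nm) after 2 h at RT.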

[23] = qHTS for Hypoxia signaling pathway (HIF-1) agonists against the NCATS CANVASS Library (AID 1347375)
Outline: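 HRE-bla ME-180 cells (beta-lactamase reporter under hypoxia responsive element) in 0.5% dialyzed FBS medium, 5 h at 37C, then compound 17 h, 11-point qHTS series. CCF4-AM FRET substrate 2 h RT; 460/530 nm emission read.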

[24] = 10-beta competent E. coli microbial cell viability qHTS against the NCATS CANVASS Library (AID 1347376)
Outline: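 10-beta competent E. coli (0.9 OD culture diluted to 0.2 OD) exposed to compounds in an 11-point qHTS series, incubated overnight at 37C, 5% CO2. Viability read as ATP by BacTiter-Glo luminescence after 20 min at room temperature.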

[25] = DH5-alpha competent E. coli microbial cell viability qHTS against the NCATS CANVASS Library (AID 1347377); details: outcome: at 46.1 µM (top of the series)
Outline: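 DH5-alpha E. coli suspension (0.9 OD culture diluted to 0.2 OD) exposed to compounds in an 11-point series, overnight at 37C, 5% CO2. Viability read as ATP by BacTiter-Glo luminescence after 20 min at room temperature.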

[26] = Inflammasome Signaling qHTS Counterscreen: IL-1-beta AlphaLISA counterscreen against the NCATS CANVASS Library (AID 1347381)
Outline: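 To flag interference with the AlphaLISA read-out, a known amount of purified IL-1-beta (4 pg) replaced cell supernatant. Detection used anti-IL-1-beta acceptor beads, biotinylated antibody and streptavidin donor beads at room temperature.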

[27] = qHTS for Activators of p53 Stress Response Pathway screened against the NCATS CANVASS Library (AID 1347388)
Outline: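 Beta-lactamase reporter driven by p53 response elements in HCT-116 cells, read as the 460 nm/530 nm emission ratio after CCF4 loading, following 16 h of exposure to an 11-point series. Cell viability was measured in the same wells by CellTiter-Glo luminescence.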

[28] = Secretion counterscreen for inhibitors of the SERCaMP assay screened against the NCATS CANVASS Library (AID 1347390)
Outline: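 SH-SY5Y cells with constitutively secreted GLuc reporter, 1000 cells/well, treated 20 h at 37C with compounds at 0.001 - 77 uM final; secreted luciferase read as luminescence after coelenterazine; Brefeldin A as positive control.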

[29] = qHTS for activators of dead-cell proteases activity screened against the NCATS CANVASS Library (AID 1347392)
Outline: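 Compounds are pin-transferred onto attached HepG2 cells, giving 11 final concentrations. After 5 h at 37C, AAF-aminoluciferin reagent is added and luminescence is recorded at room temperature.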

[30] = Vero-766 cells viability qHTS against the NCATS CANVASS Library: Counterscreen for Zika virus inhibition assay (AID 1347394)
Outline: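 Vero 766 cells (1000/well), without Zika virus, were exposed to compounds for 72 h at 37C. Viability was measured by CellTiter Glo luminescence. Media-only wells served as 100% inhibition.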

[31] = qHTS for inhibitors of Wild type Zika virus screened against the NCATS CANVASS Library (AID 1347396)
Outline: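 Using ATP-based luminescence (CellTiter Glo), this screen scores rescue of Vero 766 cells from wild-type Zika killing at 72 h post-infection. Compounds are tested in a concentration series.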

[32] = Redox Reaction Profiling qHTS: Assay Interference Panel against the NCATS CANVASS Library (AID 1347401)
Outline: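 Cell-free redox surrogate: 5 uM resazurin + 200 uM DTT, 50 mM HEPES pH 7.3/50 mM NaCl; cpds pinned, 11-pt qHTS; Ex525/Em598 read t0 and t=15 min, dark.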

[33] = qHTS for inhibitors of Rabies Virus screened against the NCATS CANVASS Library (AID 1347402; calls by dose curve)
[34] = HEK-293 Cancer Cell Toxicity qHTS against the NCATS CANVASS Library (AID 1347355)
Outline: as §2

[35] = G06 Cancer Cell Toxicity qHTS against the NCATS CANVASS Library (AID 1347368)
Outline: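 G06 dog glioma cells seeded at 500 cells/well were exposed to compounds (11-point qHTS series) for 72 hr at 37C, 5% CO2; viability read as ATP content by CellTiterGlo luminescence.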

[36] = qHTS for Inflammasome Signaling Inhibitors: IL-1-beta AlphaLISA screen against the NCATS CANVASS Library (AID 1347379)
Outline: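 Human THP-1 cells were pretreated 1 hr at 37 °C with compounds (up to 57.5 uM final), then stimulated with LPS (250 ng/mL final) and ATP (1.25 mM final). Secreted IL-1B was read by AlphaLISA after 16 hr.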

[37] = qHTS for inhibitors of ER calcium dysfunction: SERCaMP assay screened against the NCATS CANVASS Library (AID 1347393)
Outline: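 Thapsigargin-induced ER calcium depletion drives GLuc-SERCaMP secretion from SH-SY5Y cells; compounds given 16 h beforehand were scored by lowered coelenterazine luminescence after 4 h challenge.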

Measured: Potency

Chain of Luciferin 4-monooxygenase (Photinus pyralis) (P08659 whole entry, looked up): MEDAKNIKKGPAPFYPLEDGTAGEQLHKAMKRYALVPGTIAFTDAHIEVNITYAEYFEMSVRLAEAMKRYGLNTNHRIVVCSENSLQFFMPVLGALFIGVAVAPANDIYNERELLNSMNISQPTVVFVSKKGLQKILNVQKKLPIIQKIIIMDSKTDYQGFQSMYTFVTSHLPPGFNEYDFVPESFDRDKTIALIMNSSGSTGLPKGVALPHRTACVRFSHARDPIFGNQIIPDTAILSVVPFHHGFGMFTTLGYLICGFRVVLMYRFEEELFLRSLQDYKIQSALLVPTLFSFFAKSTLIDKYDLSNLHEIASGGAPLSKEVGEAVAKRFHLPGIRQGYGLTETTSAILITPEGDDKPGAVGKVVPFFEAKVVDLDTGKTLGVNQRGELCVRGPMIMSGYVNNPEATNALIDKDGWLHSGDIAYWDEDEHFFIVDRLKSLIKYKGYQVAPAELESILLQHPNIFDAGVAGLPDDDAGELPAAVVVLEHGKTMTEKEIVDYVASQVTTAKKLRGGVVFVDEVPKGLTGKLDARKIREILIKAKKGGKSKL
Chain of Nuclear receptor subfamily 1 group I member 3 (Homo sapiens) (Q14994 whole entry, looked up): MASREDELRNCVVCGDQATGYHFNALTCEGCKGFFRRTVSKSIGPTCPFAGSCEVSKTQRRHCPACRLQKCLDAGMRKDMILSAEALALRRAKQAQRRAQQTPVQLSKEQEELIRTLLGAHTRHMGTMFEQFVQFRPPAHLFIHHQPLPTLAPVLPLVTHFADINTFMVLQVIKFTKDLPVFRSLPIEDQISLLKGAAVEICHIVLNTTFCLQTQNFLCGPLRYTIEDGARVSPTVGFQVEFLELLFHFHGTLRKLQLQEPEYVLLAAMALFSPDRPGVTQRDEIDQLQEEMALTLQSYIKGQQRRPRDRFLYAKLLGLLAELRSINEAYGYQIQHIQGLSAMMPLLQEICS

C=CCN1CCC23c4c5ccc(O)c4OC2/C(=N/N=C2\CCC4(O)C6Cc7ccc(O)c8c7C4(CCN6CC=C)C2O8)CCC3(O)C1C5 (stereo not drawn)
inactive: [1]

CO[C@H](c1ccccc1)[C@H]1NC(=O)C(C)NC(=O)C(C[C@@H](C)CO)N(C)C(=O)[C@@H](C(O)c2cn(C(C)(C)C3CO3)c3ccccc23)NC(=O)C(C(C)C=C(C)C)NC(=O)C(CC(C)C)N(C)C(=O)C(C(C)C)NC1=O (stereo partly drawn)
active: [2] 21.6 µM
not listed: [1] | [34] | [35] | [36] | [37]
inactive: all other assays above

CCCN(C/C=C/I)C1CCc2ccc(O)cc2C1 (stereo not drawn)
inactive: [1]

CCN1C[C@]2(C)CC[C@@H](O)[C@]34C1[C@H](C[C@H]23)C12CCC(CC14)[C@](O)(CO)[C@H]2O (stereo partly drawn)
not listed: [1] | [20] | [31]
inactive: all other assays above

CCCC[C@@H](C)[C@@H](OC(=O)C[C@@H](CC(=O)O)C(=O)O)[C@H](C[C@@H](C)C[C@H](O)CCCC[C@@H](O)C[C@H](O)[C@H](C)N)OC(=O)C[C@H](CC(=O)O)C(=O)O
inactive: [1]

CC[C@@H]1CN2CC[C@@]3(O)C(=Nc4cccc(OC)c43)[C@@H]2C[C@@H]1/C(=C\OC)C(=O)OC
not listed: [1] | [34] | [37]
inactive: all other assays above
